Test results as given in PubChem BioAssay AID1159580 (chemical genetic matrix, 2015).
In all, about 5,500 compounds went through this assay and about 2,000 (36%) were called active. Inconclusive results (about 18%) are left out. No stated cut-off is given here; in the data, active means normalized growth mostly below about 0.91 (no sharp cut-off); inconclusive means no clear call, values can overlap the other calls; inactive means mostly above about 0.92. This is one part of the list.

Assay: chemical genetic growth profiling, strain panel (AID 1159580);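 further: tested at 20 µM; growth read once vehicle control cultures reached saturation at 30 °C; 1 = growth at the plate median or of vehicle wells; lower values mean less growth of the strain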
Conditions: growth OD

Measured: normalized growth

CC(C)Nc1nc(Cl)nc(NC(C)C)n1
inactive: S. cerevisiae deletion strains, locus YJR075W, strain HOC1, hits give low values 1.01 | S. cerevisiae deletion strains, locus YKL009W, strain mrt4, hits give low values 1.01 | S. cerevisiae deletion strains, locus YKL068W, hits give low values 1.01 | S. cerevisiae deletion strains, locus YKL085W, strain MDH1 (second series), hits give low values 1 | S. cerevisiae deletion strains, locus YKL085W, strain MDH1, hits give low values 1 | S. cerevisiae deletion strains, locus YKL160W, strain elf1, hits give low values 1 | S. cerevisiae deletion strains, locus YKL190W, strain CNB1, hits give low values 1.01 | S. cerevisiae deletion strains, locus YKR001C, strain vps1, hits give low values 1.01 | S. cerevisiae deletion strains, locus YKR026C, strain gcn3, hits give low values 0.994 | S. cerevisiae deletion strains, locus YKR091W, strain srl3, hits give low values 0.998 | S. cerevisiae deletion strains, locus YLL001W, strain dnm1, hits give low values 1.01 | S. cerevisiae deletion strains, locus YLL026W, hits give low values 0.991 | S. cerevisiae deletion strains, locus YLL041C, strain sdh2, hits give low values 1 | S. cerevisiae deletion strains, locus YLR027C, strain aat2, hits give low values 0.995 | S. cerevisiae deletion strains, locus YLR039C, strain RIC1, hits give low values 0.995 | S. cerevisiae deletion strains, locus YLR058C, strain SHM2, hits give low values 1.01 | S. cerevisiae deletion strains, locus YLR102C, strain apc9, hits give low values 1.02 | S. cerevisiae deletion strains, locus YLR113W, strain HOG1, hits give low values 1 | S. cerevisiae deletion strains, locus YLR221C, strain rsa3, hits give low values 0.994 | S. cerevisiae deletion strains, locus YLR258W, strain gsy2, hits give low values 1 | S. cerevisiae deletion strains, locus YLR262C, strain YPT6 (second series), hits give low values 0.935 | S. cerevisiae deletion strains, locus YLR262C, strain YPT6, hits give low values 0.984 | S. cerevisiae deletion strains, locus YLR268W, strain sec22, hits give low values 0.992 | S. cerevisiae deletion strains, locus YLR320W, strain mms22, hits give low values 0.995 | S. cerevisiae deletion strains, locus YLR330W, strain CHS5, hits give low values 1.01 | S. cerevisiae deletion strains, locus YLR342W, strain FKS1 (second series), hits give low values 1.01 | S. cerevisiae deletion strains, locus YLR342W, strain FKS1, hits give low values 1.01 | S. cerevisiae deletion strains, locus YLR357W, strain rsc2, hits give low values 0.95 | S. cerevisiae deletion strains, locus YLR370C, strain arc18, hits give low values 1 | S. cerevisiae deletion strains, locus YLR371W, strain rom2, hits give low values 1.01 | S. cerevisiae deletion strains, locus YLR384C, strain iki3, hits give low values 1 | S. cerevisiae deletion strains, locus YLR418C, strain cdc73, hits give low values 0.979 | S. cerevisiae deletion strains, locus YML016C, strain PPZ1, hits give low values 1.01 | S. cerevisiae deletion strains, locus YML032C, strain rad52, hits give low values 1.01 | S. cerevisiae deletion strains, locus YML120C, strain ndi1, hits give low values 0.998 | S. cerevisiae deletion strains, locus YML124C, strain tub3, hits give low values 1.01 | S. cerevisiae deletion strains, locus YMR058W, strain fet3, hits give low values 1.01 | S. cerevisiae deletion strains, locus YMR078C, strain ctf18, hits give low values 1.02 | S. cerevisiae deletion strains, locus YMR125W, strain sto1, hits give low values 0.997 | S. cerevisiae deletion strains, locus YMR129W, hits give low values 0.994 | S. cerevisiae deletion strains, locus YMR205C, strain PFK2, hits give low values 0.985 | S. cerevisiae deletion strains, locus YMR223W, strain ubp8, hits give low values 1.01 | S. cerevisiae deletion strains, locus YMR231W, strain pep5, hits give low values 0.999 | S. cerevisiae deletion strains, locus YMR263W, strain SAP30, hits give low values 1.02 | S. cerevisiae deletion strains, locus YMR307W, strain GAS1, hits give low values 1.02 | S. cerevisiae deletion strains, locus YNL067W, strain RPL9B, hits give low values 0.999 | S. cerevisiae deletion strains, locus YNL071W, strain lat1, hits give low values 1 | S. cerevisiae deletion strains, locus YNL128W, strain TEP1, hits give low values 1 | S. cerevisiae deletion strains, locus YNL153C, strain GIM3, hits give low values 0.989 | S. cerevisiae deletion strains, locus YNL183C, strain NPR1, hits give low values 0.935 | S. cerevisiae deletion strains, locus YNL209W, strain ssb2, hits give low values 0.999 | S. cerevisiae deletion strains, locus YNL233W, strain BNI4, hits give low values 1.02 | S. cerevisiae deletion strains, locus YNL248C, strain rpa49, hits give low values 0.982 | S. cerevisiae deletion strains, locus YNL250W, strain rad50, hits give low values 1.01 | S. cerevisiae deletion strains, locus YNL271C, strain bni1, hits give low values 1.01 | S. cerevisiae deletion strains, locus YNL298W, strain CLA4, hits give low values 1.02 | S. cerevisiae deletion strains, locus YNL307C, strain MCK1, hits give low values 1.02 | S. cerevisiae deletion strains, locus YNL322C, strain KRE1 (second series), hits give low values 0.992 | S. cerevisiae deletion strains, locus YNL322C, strain KRE1, hits give low values 1.01 | S. cerevisiae deletion strains, locus YNR049C, strain mso1, hits give low values 1 | S. cerevisiae deletion strains, locus YNR052C, strain pop2, hits give low values 1.01 | S. cerevisiae deletion strains, locus YOL006C, strain TOP1, hits give low values 1.03 | S. cerevisiae deletion strains, locus YOL012C, strain htz1 0.789 | S. cerevisiae deletion strains, locus YOL147C, strain pex11, hits give low values 1.01 | S. cerevisiae deletion strains, locus YOR001W, strain rrp6, hits give low values 0.999 | S. cerevisiae deletion strains, locus YOR061W, strain CKA2, hits give low values 0.998 | S. cerevisiae deletion strains, locus YOR069W, strain VPS5, hits give low values 1.01 | S. cerevisiae deletion strains, locus YOR070C, strain gyp1, hits give low values 1.01 | S. cerevisiae deletion strains, locus YOR080W, strain dia2, hits give low values 0.994 | S. cerevisiae deletion strains, locus YOR083W, strain WHI5, hits give low values 1 | S. cerevisiae deletion strains, locus YOR106W, strain vam3, hits give low values 1.01 | S. cerevisiae deletion strains, locus YOR136W, strain idh2, hits give low values 1.01 | S. cerevisiae deletion strains, locus YOR144C, strain elg1, hits give low values 1 | S. cerevisiae deletion strains, locus YOR184W, strain ser1, hits give low values 1.02 | S. cerevisiae deletion strains, locus YOR231W, strain MKK1, hits give low values 0.978 | S. cerevisiae deletion strains, locus YOR265W, strain rbl2, hits give low values 1 | S. cerevisiae deletion strains, locus YOR270C, strain vph1, hits give low values 1.01 | S. cerevisiae deletion strains, locus YOR290C, strain snf2, hits give low values 1.02 | S. cerevisiae deletion strains, locus YOR316C, strain cot1, hits give low values 1.01 | S. cerevisiae deletion strains, locus YPL051W, strain arl3, hits give low values 0.997 | S. cerevisiae deletion strains, locus YPL055C, strain LGE1, hits give low values 0.983 | S. cerevisiae deletion strains, locus YPL078C, strain atp4, hits give low values 0.999 | S. cerevisiae deletion strains, locus YPL106C, strain sse1, hits give low values 1 | S. cerevisiae deletion strains, locus YPL240C, strain hsp82, hits give low values 1.01 | S. cerevisiae deletion strains, locus YPL241C, strain CIN2, hits give low values 1 | S. cerevisiae deletion strains, locus YPL256C, strain CLN2, hits give low values 0.966 | S. cerevisiae deletion strains, locus YPR119W, strain clb2, hits give low values 1.01 | S. cerevisiae deletion strains, locus YPR141C, strain kar3, hits give low values 1.02 | S. cerevisiae deletion strains, locus YPR163C, strain tif3, hits give low values 1 | S. cerevisiae deletion strains, locus YPR167C, strain met16, hits give low values 1.01 | S. cerevisiae deletion strains, strain wtn01, hits give low values 1.01 | S. cerevisiae strains, strain wild type, hits give low values 1
